Screening data from PubChem BioAssay.
This is a sample that favours compounds with a hit; in the whole collection about 4.1% have one here.
hgDAF-12 ag – hgDAF-12 agonism, primary luciferase screen; HEK293 GAL4-hgDAF12 UAS-luciferase reporter, agonist luminescence; normalized to butyrate control; activation, % at 6.8 µM; hit rate 1.8% among 370,000;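 active means activation above a cutoff set at the mean of all screened compounds plus 3 SD, cut at about 10% in these data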;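 further: 0% = DMSO wells and 100% = sodium butyrate wells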
ssDAF12 agonist – activators of S. stercoralis DAF-12 nuclear receptor | activation, % at 6.8 µM | HEK293 ssDAF-12/GRIP1 lit1-tk-luc reporter, luminescence; % of 3 µM dafachronic acid response | AID 652126 | hit rate 1% among 370,000;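 active means activation above the mean over all tested compounds plus 3 SD, cut at about 0.9% in these data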;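 further: 0% = DMSO-only wells and 100% = 3 µM delta7-dafachronic acid wells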
DAX1 inh-1 – inhibits human nuclear receptor DAX1; P51843; HEK293 Gal4-DAX1 luciferase reporter, luminescence; inhibition, % at 6.75 µM; hit rate 0.99% among 340,000; AID 504766;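 active means inhibition above the mean over all tested compounds plus 3 SD, cut at about 4.2% in these data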;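 further: 0% = DAX1-transfected cells with DMSO and 100% = empty-vector control cells with DMSO; inhibition shows as a rise in luminescence from relieved DAX1 repression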
Target sequence (P51843 207-470 limits assumed): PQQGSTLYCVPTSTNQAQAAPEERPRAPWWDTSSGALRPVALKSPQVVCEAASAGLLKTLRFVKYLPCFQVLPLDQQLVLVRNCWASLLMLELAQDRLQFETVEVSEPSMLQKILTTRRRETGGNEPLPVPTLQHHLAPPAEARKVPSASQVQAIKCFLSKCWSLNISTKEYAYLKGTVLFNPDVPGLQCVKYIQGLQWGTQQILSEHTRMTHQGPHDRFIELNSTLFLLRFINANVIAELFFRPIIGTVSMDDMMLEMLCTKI
DAX1 inh-2 – inhibitors of DAX1 repression of SF-1 activated StAR promoter; inhibition, % at 6.8 µM; HEK293T StAR-luciferase reporter, SF-1/DAX-1 repression relief; hit rate 1.1% among 370,000;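 active means inhibition above the mean over all tested compounds plus 3 SD, cut at about 3.6% in these data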;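 further: 0% = DAX-1 cells with DMSO and 100% = cells lacking DAX-1 with DMSO; higher inhibition means more luminescence from relief of DAX-1 repression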
hcDAF12 agonist – activators of H. contortus DAF-12 nuclear receptor; HEK293 hcDAF-12 lit1-tk-luc reporter, luminescence; 0% DMSO, 100% Δ7-dafachronic acid; activation, % at 6.8 µM; hit rate 1.4% among 370,000; AID 652067;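 active means activation above the mean of all tested compounds plus 3 SD, cut at about 5.5% in these data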;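 further: 100% = response to 3 µM Δ7-dafachronic acid high control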
Active calls of the source: *; x = no result shown.

SMILES | hgDAF-12 ag | ssDAF12 agonist | DAX1 inh-1 | DAX1 inh-2 | hcDAF12 agonist
COc1ccc2oc(=O)c(C(=O)Nc3cccc(C)c3)cc2c1 | 6 | -1 | 0 | 1 | 0
CC(CN1C(C)CCCC1C)OC(=O)c1ccc(Cl)cc1Cl (stereo unspecified) | 4 | -1 | -1 | 0 | -1
COc1ccc(/C(N)=N/OC(=O)Cc2cccs2)cc1 | 10 | -1 | 0 | 1 | 4
Cc1cc(NC(=O)CC(C)(C)C)nc2c1c(=O)oc1ccccc12 | 0 | -1 | 0 | 0 | 6.3*
COc1ccc(CC(=O)Nc2ccc(C)cc2S(=O)(=O)N2CCOCC2)cc1OC | 0 | -2 | x | -1 | 0
CC1=C(C)CC(C(=O)NCc2cccc(Cl)c2)C(C(=O)O)C1 (stereo unspecified) | 0 | -1 | 1 | 0 | -1
Cc1cccc(-n2nc(C)c3c(C(=O)O)cc(-c4cccs4)nc32)c1 | 2 | -1 | 4.6* | -1 | 0
CCc1ccc(Nc2nnc(SCC(=O)N(C)C3CCS(=O)(=O)C3)s2)cc1 (stereo unspecified) | 12* | 0 | 1 | 2 | 1
CC1(C)CC(=O)C(C(N)=NC(=O)c2ccccc2)=C(O)C1 | 3 | -1 | -2 | 0 | -2
O=C(O)/C=C/C(=O)Nc1ccc(-c2ccccc2)cc1 | 11* | -1 | -3 | 1 | 0
OC(c1ccccc1)(c1ccccc1)C1CCN(C(=S)NCCc2ccccc2)CC1 | 0 | -1 | x | -1 | -2
CCOc1cccc(/C=C/c2ccc3cccc(O)c3n2)c1O | 10* | 0 | 2 | 0 | 5.8*
O=C(O)c1cccc(NC2=C(Cl)C(=O)c3ccccc3C2=O)c1 | 3 | -1 | -1 | 1 | 3
C=CCN1[C@@H](C)COc2cccc(N3CCSCC3)c2S1(=O)=O | -1 | -2 | x | 0 | -1
CN1CCN(C(=S)c2ccc(-c3cccc(Cl)c3Cl)o2)CC1 | 12* | 0 | 2 | 3 | 4
O=C(COC(=O)c1ccccc1O)NNC(=O)c1ccc(Br)cc1 | -1 | -1 | 0 | -1 | 1
COc1ccccc1C(=O)Nc1sc2c(c1C(N)=O)CCCC2 | 3 | 0.9* | 1 | 0 | 3
O=C(CN1CCc2onc(-c3cccc(-n4cc(CO)nn4)c3)c2C1=O)N1CCOCC1 | 6 | -1 | x | 1 | 1
CN(C)c1cccc(C(=O)NC2CCCCCC2)c1 | 9 | -1 | 1 | 2 | 2
Cc1cc(NC(=O)c2ccccc2[N+](=O)[O-])ccc1Br | 6 | 0 | 4.8* | 0 | -1
COc1ccc(-c2csc(Nc3ccccc3)[n+]2Cc2ccccc2)cc1 | 6 | 0.9* | 1 | 0 | 0
CNC(=S)Nc1cccc2[nH]ncc12 | -1 | -1 | 1 | 0 | 0
CCc1ccccc1NC(=O)C1CCN(C(=O)c2cccs2)CC1 | 1 | -2 | 4.4* | 0 | 3
Cc1ccc(-c2[nH]ncc2/C=N/n2c(COc3ccccc3C)nc3ccccc3c2=O)cc1 | 13* | -1 | -2 | -1 | 0
CSc1ccccc1-c1nnc(-c2ccc(Cl)cc2Cl)o1 | 1 | -1 | 1 | 0 | -1
SMILES | hgDAF-12 ag | ssDAF12 agonist | DAX1 inh-1 | DAX1 inh-2 | hcDAF12 agonist
Cc1cccc(NS(=O)(=O)c2nnc(NC(=O)C3CCCCC3)s2)c1 | 1 | -1 | -1 | -1 | 1
O=C(COc1ccccc1Cl)c1ccc2c(c1)CCCC2 | 12* | 0 | 1 | 1 | 3
O=c1c2cc3cccnc3nc2ncn1Cc1cccs1 | 0 | -1 | x | 1 | 2
Cc1cccc(C(=O)OCC(=O)NCC2COc3ccccc3O2)c1 (stereo unspecified) | -2 | -1 | 0 | 4.3* | 3
CCCCNC(=O)C1CCCN1C(=O)Nc1cc(C)cc(C)c1 (stereo unspecified) | -2 | -1 | x | 1 | 0
N/C(=N\NC(=O)Nc1ccc(Cl)cc1)c1ccccn1 | 5 | 0 | 2 | 1 | 5.6*
c1ccc(Cc2cc(-c3ccccc3)on2)cc1 | 10 | -1 | 5.5* | 0 | 1
